Results on 12 compounds are retold here after PubChem BioAssay (NCI).

Test systems include HCT-15 colon; HT29 colon; SNB-75 CNS; SNB-19 CNS; U251 CNS; PC-3 prostate; SK-MEL-5 melanoma; UACC-62 melanoma; LOX IMVI melanoma; SK-MEL-28 melanoma.
Assay in all cases: NCI-60 one-dose screen, 48 h (100 = growth as untreated, 0 = no growth, -100 = all killed)
Common to all, as to conditions: 10 µM unless noted

The structures appear in SMILES notation. About 83,000 compounds went through this panel and 20% of them were active in at least one assay; those are over-represented in the sample as a whole.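 The test compound was applied at a single concentration to cells in 96-well plates for 48 hours, and percent growth was recorded.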 Unmarked numbers belong to inactive results. Calls of active or inactive are those of the source. The calls were made as follows: active = growth percent below 10; inactive = the rest.

Take `CCN(CC)CCCNc1cccc2c(C)cc(OC)nc12`: the growth with HCT-15 colon is 94.9%; in the assay with HT29 colon, 87.6%; in the assay on SNB-75 CNS, 76.8%; in the assay on SNB-19 CNS, 94.9%; with U251 CNS, 94.3%; with PC-3 prostate it was 75.1%. In addition, the growth is 91.3% in the assay on SK-MEL-5 melanoma, 85.3% in the assay with UACC-62 melanoma, 105% in the assay on LOX IMVI melanoma and 103% with SK-MEL-28 melanoma.
Consider `CC1=C(O)C(=O)C(c2c(C)cc(C)c(Br)c2C)=C(O)C1=O`, for which the growth with HCT-15 colon was 35.5%; in the assay on HT29 colon, 66.7%; in the assay with SNB-75 CNS it was 59.6%; in the assay with SNB-19 CNS, 63.9%; with U251 CNS, 65.8%; in the assay with PC-3 prostate, 84.5%. Moreover, the growth is 57.4% in the assay with SK-MEL-5 melanoma, 40.7% in the assay on UACC-62 melanoma, 35.7% in the assay on LOX IMVI melanoma and 73.5% with SK-MEL-28 melanoma.
With `Cc1ccc(/C=C/C(=N/N=C(N)N)c2ccccc2)cc1`, the growth in the assay with HCT-15 colon was 27.6%; in the assay on HT29 colon, 4.56% (active); with SNB-75 CNS it was -0.425% (active); in the assay with SNB-19 CNS it was 38.9%; with U251 CNS it was 13.4%; in the assay with PC-3 prostate it was 19%. In addition, the growth in the assay on SK-MEL-5 melanoma is 11.3%; in the assay on UACC-62 melanoma it was 33.9%; in the assay with LOX IMVI melanoma, 30.8%; with SK-MEL-28 melanoma, 46.2%.
On to `COc1ccc(C2CC(c3cccc(Nc4ccnc5cc(Cl)ccc45)c3)=NN2c2ccc(Cl)cc2)cc1` (stereo not given), for which the growth in the assay on HCT-15 colon was 42.5%; in the assay on HT29 colon, 64.2%; with SNB-75 CNS it was 79.7%; with SNB-19 CNS, 94.8%; in the assay on U251 CNS, 65%; in the assay with PC-3 prostate, 60.7%. Moreover, the growth was 53.4% in the assay with SK-MEL-5 melanoma, 9.78% (active) in the assay on UACC-62 melanoma, 47.4% in the assay with LOX IMVI melanoma and 65.8% in the assay on SK-MEL-28 melanoma.
`COc1ccc2c(c1)CCCC21C(=O)Nc2c(Cl)cccc21` (stereo not given): the growth in the assay on HCT-15 colon is 85%; with HT29 colon it was 21.1%; in the assay on SNB-75 CNS it was 41%; with SNB-19 CNS it was 82.9%; in the assay on U251 CNS, 54.1%; in the assay on PC-3 prostate, 74.4%. For the same compound, the growth with SK-MEL-5 melanoma was 76.8%; with UACC-62 melanoma, 58%; in the assay on LOX IMVI melanoma, 71.3%; with SK-MEL-28 melanoma, 64.7%.
In the case of `O=C(Nc1ccc2[nH]c3ccccc3c2c1)c1ccccc1Cl`, the growth in the assay with HCT-15 colon was 31.7%; with HT29 colon, 1.78% (active); in the assay with SNB-75 CNS, 59.1%; in the assay on SNB-19 CNS it was 82.9%; in the assay with U251 CNS, 32.6%; in the assay with PC-3 prostate it was 54.1%. For the same compound, the growth with SK-MEL-5 melanoma was 30.3%; in the assay on UACC-62 melanoma, 56.4%; with LOX IMVI melanoma, 33.9%; with SK-MEL-28 melanoma, 57.8%.
As for `COc1ccc(-c2nsc3c2NC(=O)CC3c2cccc(F)c2)cc1` (stereo not given), the growth with HCT-15 colon was 23%; with HT29 colon, 10.4%; with SNB-75 CNS it was 68.5%; in the assay on SNB-19 CNS it was 82.7%; in the assay with U251 CNS, 45.6%; in the assay with PC-3 prostate, 49.4%. Besides, the growth with SK-MEL-5 melanoma is 32.5%; in the assay on UACC-62 melanoma, 48.5%; in the assay on LOX IMVI melanoma, 50.9%; in the assay on SK-MEL-28 melanoma, 65.4%.
In the case of `[O-]/[N+](=C\c1ccccc1)CC1(O)CCCCC1`, the growth is 98.4% with HCT-15 colon; 102% with HT29 colon; 81.1% with SNB-75 CNS; 99.4% in the assay on SNB-19 CNS; 97.6% with U251 CNS; 108% with PC-3 prostate. The growth with SK-MEL-5 melanoma is 105%; in the assay with UACC-62 melanoma, 102%; in the assay with LOX IMVI melanoma, 101%; in the assay with SK-MEL-28 melanoma, 106%.
Turning to `Nc1nc(N)c2c(n1)NC(c1sc(Cl)nc1Cl)CC(c1ccccc1)=N2` (stereo not given), the growth was 27.9% with HCT-15 colon; 12.6% in the assay on HT29 colon; 30.1% with SNB-75 CNS; 61.7% in the assay with SNB-19 CNS; 33.3% in the assay with U251 CNS; 59.5% in the assay on PC-3 prostate. The growth with SK-MEL-5 melanoma was 33.5%; in the assay on UACC-62 melanoma, 45.7%; in the assay on LOX IMVI melanoma, 41.5%; with SK-MEL-28 melanoma, 62.3%.
For the compound `O=C1OCC2=C1C(c1ccc(Cl)c(Cl)c1)c1cc3c(cc1N2CCO)CCC3` (stereo not given), the growth in the assay on HCT-15 colon is 13.4%; in the assay on HT29 colon, 3.94% (active); in the assay with SNB-75 CNS it was 18%; in the assay on SNB-19 CNS, 32.5%; in the assay with U251 CNS, 16%; in the assay with PC-3 prostate, 25.5%. Also, the growth in the assay on SK-MEL-5 melanoma was 30%; in the assay on UACC-62 melanoma it was 13.7%; in the assay with LOX IMVI melanoma, 32.8%; with SK-MEL-28 melanoma, 47.3%.
Regarding `COc1ccc2nc(NC(=O)/C(=C/c3cc(OC)c(OC)c(OC)c3)c3ccc(OC)c(OC)c3)sc2c1`, the growth was 100% with HCT-15 colon; 88.4% in the assay with HT29 colon; 94.3% in the assay on SNB-75 CNS; 102% in the assay with SNB-19 CNS; 94.6% in the assay on U251 CNS; 86.8% in the assay on PC-3 prostate. Moreover, the growth with SK-MEL-5 melanoma is 93%; in the assay on UACC-62 melanoma, 90.5%; in the assay with LOX IMVI melanoma, 90.4%; with SK-MEL-28 melanoma it was 105%.
Turning to `C=CCn1c(SCC(=O)Nc2ccc(/C(C)=N\O)cc2)nnc1-c1cc(-c2ccccc2)nc2ccccc12`, the growth in the assay with HCT-15 colon was 50.8%; in the assay on HT29 colon, 49.9%; in the assay on SNB-75 CNS, 58.3%; in the assay on SNB-19 CNS it was 68.5%; in the assay with U251 CNS it was 59.1%; with PC-3 prostate, 43.5%. Besides, the growth in the assay on SK-MEL-5 melanoma is 48.4%; with UACC-62 melanoma it was 24.3%; in the assay on LOX IMVI melanoma, -58.1% (active); in the assay on SK-MEL-28 melanoma it was 86.7%.
